# Legend:
# Assay in all cases: DAPPL (digital affinity profiling via proximity ligation, sequencing); 10 mM Tris-HCl pH 7.5, 50 mM NaCl, 1 mM DTT, 4% glycerol, room temperature, 30 min; GST-TFs on glutathione beads, 16-mer random dsDNA library, 0.1% formaldehyde crosslink after washing; high values mean tight binding
# FEV = target: T1, FEV (Homo sapiens, UniProt Q99581 1-238); conditions: protein: recombinant; tags: N-terminal GST; dsDNA, one strand shown
# T1 sequence: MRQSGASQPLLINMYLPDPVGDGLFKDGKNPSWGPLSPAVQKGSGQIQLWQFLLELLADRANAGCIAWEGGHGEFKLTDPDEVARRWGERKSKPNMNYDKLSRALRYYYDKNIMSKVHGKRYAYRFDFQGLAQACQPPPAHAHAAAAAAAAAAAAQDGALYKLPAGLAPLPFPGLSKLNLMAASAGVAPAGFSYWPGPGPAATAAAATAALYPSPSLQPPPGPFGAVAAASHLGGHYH
# Outline: (§1)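 Sequencing on an Illumina NextSeq500 followed washing, crosslinking with 0.1% formaldehyde, proximity ligation (BsaI/T4 ligase, 1 h, 37 °C) and PCR amplification of pools that had been incubated for 30 min at room temperature with 200 nmole of a random double-stranded 16-mer DNA library in Tris/NaCl/DTT/glycerol buffer. Each pool held DNA-barcoded human transcription factors, expressed in yeast as GST fusions and captured on glutathione beads, plus a tag-only sample. Binding signal is a hexamer's read frequency for a factor divided by its frequency in the tag-only sample.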
# ETV5 = ETV5 (Homo sapiens, UniProt P41161 1-510); conditions: protein: recombinant; tags: N-terminal GST; dsDNA, one strand shown
# Sequence of ETV5 (P41161 whole entry): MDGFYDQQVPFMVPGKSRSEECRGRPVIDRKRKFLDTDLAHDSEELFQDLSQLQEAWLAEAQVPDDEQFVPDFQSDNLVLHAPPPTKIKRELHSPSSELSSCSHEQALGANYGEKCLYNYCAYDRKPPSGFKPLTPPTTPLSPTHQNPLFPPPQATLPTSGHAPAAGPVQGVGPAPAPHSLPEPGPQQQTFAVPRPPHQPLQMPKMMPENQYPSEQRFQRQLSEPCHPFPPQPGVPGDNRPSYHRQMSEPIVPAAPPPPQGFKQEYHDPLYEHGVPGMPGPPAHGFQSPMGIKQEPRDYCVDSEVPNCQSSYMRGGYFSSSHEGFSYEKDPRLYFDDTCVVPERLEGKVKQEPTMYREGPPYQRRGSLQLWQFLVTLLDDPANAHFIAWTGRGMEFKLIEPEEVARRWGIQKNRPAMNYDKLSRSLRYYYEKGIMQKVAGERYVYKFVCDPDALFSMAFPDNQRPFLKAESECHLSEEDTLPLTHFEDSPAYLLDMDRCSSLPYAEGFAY
# Outline: as §1
# HSF1 = HSF1 (Homo sapiens, UniProt Q00613 1-529); conditions: protein: recombinant; tags: N-terminal GST; chain copies: 3; dsDNA, one strand shown
# Sequence of HSF1 (Q00613 whole entry): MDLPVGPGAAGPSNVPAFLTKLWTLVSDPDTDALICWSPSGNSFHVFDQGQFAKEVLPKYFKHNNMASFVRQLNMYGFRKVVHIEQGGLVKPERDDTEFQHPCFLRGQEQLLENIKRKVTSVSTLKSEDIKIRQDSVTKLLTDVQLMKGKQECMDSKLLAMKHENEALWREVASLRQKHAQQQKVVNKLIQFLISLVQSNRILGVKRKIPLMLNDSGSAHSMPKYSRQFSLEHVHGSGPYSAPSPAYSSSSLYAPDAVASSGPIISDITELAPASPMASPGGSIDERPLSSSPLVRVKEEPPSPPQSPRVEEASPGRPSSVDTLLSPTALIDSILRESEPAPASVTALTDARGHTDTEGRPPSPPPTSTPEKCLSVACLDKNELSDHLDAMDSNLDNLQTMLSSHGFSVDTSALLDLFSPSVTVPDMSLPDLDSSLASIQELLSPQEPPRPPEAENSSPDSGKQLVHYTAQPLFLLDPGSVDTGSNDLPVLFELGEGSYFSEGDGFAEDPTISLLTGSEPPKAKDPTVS
# Outline: as §1
# SPIC = target: T2, SPIC (Homo sapiens, UniProt Q8N5J4 1-248); conditions: protein: recombinant; tags: N-terminal GST; dsDNA, one strand shown
# T2 sequence: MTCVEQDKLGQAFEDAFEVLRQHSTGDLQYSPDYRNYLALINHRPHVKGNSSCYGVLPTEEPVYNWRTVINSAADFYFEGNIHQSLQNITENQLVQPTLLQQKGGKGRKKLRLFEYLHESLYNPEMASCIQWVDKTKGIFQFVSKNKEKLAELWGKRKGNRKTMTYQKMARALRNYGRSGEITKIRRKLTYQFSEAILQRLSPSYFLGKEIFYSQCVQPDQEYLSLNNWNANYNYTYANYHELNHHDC
# Outline: as §1
# ELF4 = ELF4 (Homo sapiens, UniProt Q99607 1-663); conditions: protein: recombinant; tags: N-terminal GST; dsDNA, one strand shown
# Sequence of ELF4 (Q99607 whole entry): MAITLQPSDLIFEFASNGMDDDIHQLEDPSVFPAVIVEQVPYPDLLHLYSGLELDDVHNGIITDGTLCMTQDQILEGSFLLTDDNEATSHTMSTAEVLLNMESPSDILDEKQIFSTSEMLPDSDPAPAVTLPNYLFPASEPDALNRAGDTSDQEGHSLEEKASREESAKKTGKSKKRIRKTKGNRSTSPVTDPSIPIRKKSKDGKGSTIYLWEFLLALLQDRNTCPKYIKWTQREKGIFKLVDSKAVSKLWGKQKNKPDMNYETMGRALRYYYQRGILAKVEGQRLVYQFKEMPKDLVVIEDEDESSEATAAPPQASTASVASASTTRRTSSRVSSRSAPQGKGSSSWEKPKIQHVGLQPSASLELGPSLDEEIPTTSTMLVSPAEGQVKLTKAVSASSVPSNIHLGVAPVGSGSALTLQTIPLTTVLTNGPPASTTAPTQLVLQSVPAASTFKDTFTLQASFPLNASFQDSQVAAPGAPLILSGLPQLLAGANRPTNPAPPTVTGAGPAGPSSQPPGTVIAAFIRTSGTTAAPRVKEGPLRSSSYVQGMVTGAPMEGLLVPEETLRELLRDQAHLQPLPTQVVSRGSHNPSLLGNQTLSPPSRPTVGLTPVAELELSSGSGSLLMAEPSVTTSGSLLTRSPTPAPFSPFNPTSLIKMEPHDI
# Outline: as §1
# ELK4 = target: T3, ELK4 (Homo sapiens, UniProt P28324-2 1-405); conditions: protein: recombinant; tags: N-terminal GST; dsDNA, one strand shown
# T3 sequence: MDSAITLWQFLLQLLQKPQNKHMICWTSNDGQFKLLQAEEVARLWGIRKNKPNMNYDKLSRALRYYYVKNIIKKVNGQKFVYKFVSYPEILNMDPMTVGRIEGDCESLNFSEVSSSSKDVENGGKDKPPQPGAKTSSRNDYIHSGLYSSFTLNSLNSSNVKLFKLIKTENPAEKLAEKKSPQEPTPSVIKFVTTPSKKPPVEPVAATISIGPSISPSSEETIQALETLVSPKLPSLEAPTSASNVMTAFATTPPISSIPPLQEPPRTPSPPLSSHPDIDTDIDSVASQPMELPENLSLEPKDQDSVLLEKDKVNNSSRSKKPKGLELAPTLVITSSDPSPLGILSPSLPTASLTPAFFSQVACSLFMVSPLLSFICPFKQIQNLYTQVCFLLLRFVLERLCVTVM
# Outline: as §1
# ETV2 = target: T4, ETV2 (Homo sapiens, UniProt O00321 1-342); conditions: protein: recombinant; tags: N-terminal GST; dsDNA, one strand shown
# T4 sequence: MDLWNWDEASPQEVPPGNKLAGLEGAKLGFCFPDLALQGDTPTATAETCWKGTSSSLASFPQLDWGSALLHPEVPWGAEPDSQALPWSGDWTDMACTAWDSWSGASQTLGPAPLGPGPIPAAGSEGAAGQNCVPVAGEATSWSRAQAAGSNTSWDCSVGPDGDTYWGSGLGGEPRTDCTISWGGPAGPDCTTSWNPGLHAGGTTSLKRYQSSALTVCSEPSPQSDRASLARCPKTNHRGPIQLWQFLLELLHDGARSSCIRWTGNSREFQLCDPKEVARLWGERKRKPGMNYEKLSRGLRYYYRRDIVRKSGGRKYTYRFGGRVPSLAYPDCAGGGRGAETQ
# Outline: as §1
# ELF3 = target: T5, ELF3 (Homo sapiens, UniProt P78545 1-371); conditions: protein: recombinant; tags: N-terminal GST; dsDNA, one strand shown
# T5 sequence: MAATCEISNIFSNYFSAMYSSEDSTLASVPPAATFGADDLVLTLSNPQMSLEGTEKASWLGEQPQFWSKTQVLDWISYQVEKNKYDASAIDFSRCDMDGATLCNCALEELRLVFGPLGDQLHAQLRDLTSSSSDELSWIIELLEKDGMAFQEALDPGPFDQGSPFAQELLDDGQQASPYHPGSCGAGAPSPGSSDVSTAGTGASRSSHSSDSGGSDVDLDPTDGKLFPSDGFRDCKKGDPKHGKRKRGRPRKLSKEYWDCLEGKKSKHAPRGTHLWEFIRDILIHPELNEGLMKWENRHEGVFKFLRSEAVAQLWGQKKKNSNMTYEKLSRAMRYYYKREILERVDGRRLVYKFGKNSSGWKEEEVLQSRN
# Outline: as §1
# ETV1 = ETV1 (Homo sapiens, UniProt P50549 1-477); conditions: protein: recombinant; tags: N-terminal GST; dsDNA, one strand shown
# Sequence of ETV1 (P50549 whole entry): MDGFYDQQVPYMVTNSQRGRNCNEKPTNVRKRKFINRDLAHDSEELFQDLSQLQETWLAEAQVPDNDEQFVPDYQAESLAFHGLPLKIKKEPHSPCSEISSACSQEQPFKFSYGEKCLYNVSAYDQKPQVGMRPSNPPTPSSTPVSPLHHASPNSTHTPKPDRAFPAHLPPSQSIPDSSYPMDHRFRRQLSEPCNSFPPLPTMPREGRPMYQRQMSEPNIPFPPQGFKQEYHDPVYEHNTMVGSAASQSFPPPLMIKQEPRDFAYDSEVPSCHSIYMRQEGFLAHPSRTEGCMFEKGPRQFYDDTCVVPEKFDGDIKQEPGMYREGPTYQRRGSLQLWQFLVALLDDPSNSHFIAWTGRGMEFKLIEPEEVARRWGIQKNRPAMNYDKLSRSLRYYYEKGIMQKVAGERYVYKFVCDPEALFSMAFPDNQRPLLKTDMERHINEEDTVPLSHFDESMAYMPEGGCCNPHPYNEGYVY
# Outline: as §1
# ERF = target: T6, ERF (Homo sapiens, UniProt P50548 1-548); conditions: protein: recombinant; tags: N-terminal GST; dsDNA, one strand shown
# T6 sequence: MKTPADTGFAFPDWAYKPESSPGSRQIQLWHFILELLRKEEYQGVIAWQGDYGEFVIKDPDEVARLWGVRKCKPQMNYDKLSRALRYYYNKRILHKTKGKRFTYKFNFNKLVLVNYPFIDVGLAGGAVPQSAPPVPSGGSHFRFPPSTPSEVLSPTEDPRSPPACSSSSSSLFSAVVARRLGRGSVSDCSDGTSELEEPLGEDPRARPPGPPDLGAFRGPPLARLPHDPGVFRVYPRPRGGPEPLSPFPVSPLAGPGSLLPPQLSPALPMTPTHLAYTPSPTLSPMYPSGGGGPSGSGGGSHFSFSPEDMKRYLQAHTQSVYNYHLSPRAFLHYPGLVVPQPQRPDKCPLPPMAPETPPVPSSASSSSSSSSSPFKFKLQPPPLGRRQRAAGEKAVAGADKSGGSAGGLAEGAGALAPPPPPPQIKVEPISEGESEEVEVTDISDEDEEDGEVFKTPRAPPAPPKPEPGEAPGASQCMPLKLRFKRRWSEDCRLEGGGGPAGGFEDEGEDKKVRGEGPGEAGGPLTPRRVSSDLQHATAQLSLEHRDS
# Outline: as §1
# ETV3L = target: T7, ETV3L (Homo sapiens, UniProt Q6ZN32 1-361); conditions: protein: recombinant; tags: N-terminal GST; dsDNA, one strand shown
# T7 sequence: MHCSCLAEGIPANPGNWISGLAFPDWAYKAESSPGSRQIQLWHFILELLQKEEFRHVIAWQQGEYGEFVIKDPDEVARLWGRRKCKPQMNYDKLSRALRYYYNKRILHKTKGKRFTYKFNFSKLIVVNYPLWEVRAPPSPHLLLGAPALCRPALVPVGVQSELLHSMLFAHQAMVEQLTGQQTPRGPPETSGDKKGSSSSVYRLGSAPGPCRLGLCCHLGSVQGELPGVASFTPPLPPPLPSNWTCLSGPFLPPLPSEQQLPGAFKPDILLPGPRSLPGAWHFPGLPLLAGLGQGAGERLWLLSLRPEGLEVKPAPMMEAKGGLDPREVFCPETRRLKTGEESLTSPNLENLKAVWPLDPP
# Outline: as §1
# ETS2 = target: T8, ETS2 (Homo sapiens, UniProt P15036 1-469); conditions: protein: recombinant; tags: N-terminal GST; dsDNA, one strand shown
# T8 sequence: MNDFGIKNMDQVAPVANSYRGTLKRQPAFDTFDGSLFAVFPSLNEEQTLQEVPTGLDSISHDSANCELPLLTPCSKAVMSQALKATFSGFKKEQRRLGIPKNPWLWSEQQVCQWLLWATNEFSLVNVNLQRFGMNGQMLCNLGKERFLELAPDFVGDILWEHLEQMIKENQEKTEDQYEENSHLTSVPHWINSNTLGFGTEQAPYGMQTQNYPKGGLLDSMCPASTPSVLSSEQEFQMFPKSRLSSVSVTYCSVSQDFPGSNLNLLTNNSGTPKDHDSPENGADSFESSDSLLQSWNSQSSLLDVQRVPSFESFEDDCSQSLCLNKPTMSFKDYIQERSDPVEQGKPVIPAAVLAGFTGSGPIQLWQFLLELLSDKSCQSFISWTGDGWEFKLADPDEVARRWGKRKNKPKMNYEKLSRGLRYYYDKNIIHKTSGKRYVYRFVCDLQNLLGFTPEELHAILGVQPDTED
# Outline: as §1
# SPDEF = target: T9, SPDEF (Homo sapiens, UniProt O95238 1-335); conditions: protein: recombinant; tags: N-terminal GST; dsDNA, one strand shown
# T9 sequence: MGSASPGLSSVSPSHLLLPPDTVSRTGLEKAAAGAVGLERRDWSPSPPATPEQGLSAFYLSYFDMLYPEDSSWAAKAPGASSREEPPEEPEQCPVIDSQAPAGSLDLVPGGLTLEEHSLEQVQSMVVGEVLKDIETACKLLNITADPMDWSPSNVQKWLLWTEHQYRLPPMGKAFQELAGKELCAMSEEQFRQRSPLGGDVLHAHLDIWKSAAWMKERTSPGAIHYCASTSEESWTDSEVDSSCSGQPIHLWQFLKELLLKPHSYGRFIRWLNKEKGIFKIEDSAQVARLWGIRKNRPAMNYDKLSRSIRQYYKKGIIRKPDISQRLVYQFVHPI
# Outline: as §1
# ETV7 = target: T10, ETV7 (Homo sapiens, UniProt Q9Y603 1-341); conditions: protein: recombinant; tags: N-terminal GST; dsDNA, one strand shown
# T10 sequence: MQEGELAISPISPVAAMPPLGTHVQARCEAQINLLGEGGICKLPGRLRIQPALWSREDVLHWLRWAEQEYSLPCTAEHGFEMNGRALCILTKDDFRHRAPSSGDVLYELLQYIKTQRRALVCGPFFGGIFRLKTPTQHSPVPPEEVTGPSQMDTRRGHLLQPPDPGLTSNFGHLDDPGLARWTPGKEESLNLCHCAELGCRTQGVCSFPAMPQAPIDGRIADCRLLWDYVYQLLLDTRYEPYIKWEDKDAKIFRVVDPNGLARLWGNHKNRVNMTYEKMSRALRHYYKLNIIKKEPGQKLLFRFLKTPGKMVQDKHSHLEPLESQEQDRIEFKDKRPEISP
# Outline: as §1
# ELF5 = target: T11, ELF5 (Homo sapiens, UniProt Q9UKW6-2 1-255); conditions: protein: recombinant; tags: N-terminal GST; dsDNA, one strand shown
# T11 sequence: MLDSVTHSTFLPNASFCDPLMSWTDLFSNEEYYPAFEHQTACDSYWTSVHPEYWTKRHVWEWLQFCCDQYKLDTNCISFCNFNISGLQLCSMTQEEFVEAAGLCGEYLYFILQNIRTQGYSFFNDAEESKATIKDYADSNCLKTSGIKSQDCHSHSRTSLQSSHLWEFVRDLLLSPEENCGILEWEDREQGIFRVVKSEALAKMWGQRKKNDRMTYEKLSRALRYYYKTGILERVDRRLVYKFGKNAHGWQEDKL
# Outline: as §1
# ETV3 = target: T12, ETV3 (Homo sapiens, UniProt P41162-2 1-143); conditions: protein: recombinant; tags: N-terminal GST; dsDNA, one strand shown
# T12 sequence: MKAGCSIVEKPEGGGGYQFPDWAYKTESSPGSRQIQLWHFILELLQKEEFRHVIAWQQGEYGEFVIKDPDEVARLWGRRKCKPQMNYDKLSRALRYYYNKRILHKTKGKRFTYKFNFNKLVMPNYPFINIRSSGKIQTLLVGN
# Outline: as §1
# ETV6 = ETV6 (Homo sapiens, UniProt P41212 1-452); conditions: protein: recombinant; tags: N-terminal GST; dsDNA, one strand shown
# Sequence of ETV6 (P41212 whole entry): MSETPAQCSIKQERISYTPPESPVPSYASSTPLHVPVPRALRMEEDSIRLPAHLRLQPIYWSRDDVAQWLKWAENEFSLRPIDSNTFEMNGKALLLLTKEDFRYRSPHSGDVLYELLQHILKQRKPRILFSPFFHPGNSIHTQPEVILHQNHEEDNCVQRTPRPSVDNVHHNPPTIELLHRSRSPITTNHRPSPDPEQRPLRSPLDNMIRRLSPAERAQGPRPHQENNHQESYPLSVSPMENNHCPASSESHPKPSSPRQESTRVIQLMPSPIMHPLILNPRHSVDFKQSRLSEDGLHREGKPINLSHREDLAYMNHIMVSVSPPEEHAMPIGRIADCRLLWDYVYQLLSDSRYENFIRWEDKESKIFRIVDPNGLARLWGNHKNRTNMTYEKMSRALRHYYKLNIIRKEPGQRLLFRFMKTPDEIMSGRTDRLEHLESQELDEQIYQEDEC
# Outline: as §1
sequence,measurement,setting,value
GGTTCC,binding signal,FEV,"1.68 fold enrichment (6-mer frequency, TF over GST control)"
same,binding signal,ETV5,"1.57 fold enrichment (6-mer frequency, TF over GST control)"
same,binding signal,HSF1,"1.13 fold enrichment (6-mer frequency, TF over GST control)"
same,binding signal,SPIC,"1.38 fold enrichment (6-mer frequency, TF over GST control)"
same,binding signal,ELF4,"1.44 fold enrichment (6-mer frequency, TF over GST control)"
same,binding signal,ELK4,"1.38 fold enrichment (6-mer frequency, TF over GST control)"
same,binding signal,ETV2,"1.32 fold enrichment (6-mer frequency, TF over GST control)"
same,binding signal,ELF3,"1.7 fold enrichment (6-mer frequency, TF over GST control)"
same,binding signal,ETV1,"1.63 fold enrichment (6-mer frequency, TF over GST control)"
same,binding signal,ERF,"1.35 fold enrichment (6-mer frequency, TF over GST control)"
same,binding signal,ETV3L,"1.46 fold enrichment (6-mer frequency, TF over GST control)"
same,binding signal,ETS2,"1.59 fold enrichment (6-mer frequency, TF over GST control)"
same,binding signal,SPDEF,"1.84 fold enrichment (6-mer frequency, TF over GST control)"
same,binding signal,ETV7,"1.47 fold enrichment (6-mer frequency, TF over GST control)"
same,binding signal,ELF5,"1.75 fold enrichment (6-mer frequency, TF over GST control)"
same,binding signal,ETV3,"1.71 fold enrichment (6-mer frequency, TF over GST control)"
same,binding signal,ETV6,"1.55 fold enrichment (6-mer frequency, TF over GST control)"

# Source: paper PMC7862700, “An all-to-all approach to the identification of sequence-specific readers for epigenetic DNA modifications on cytosine”
